Screening results as filed in PubChem.
Rows were chosen to be rich in hits. Some 7.1% of all compounds tested hit in one or more screens of this group.
M1 agonist – M1 muscarinic receptor agonists, primary screen, CHO-M1 cells, Fluo-4 calcium, agonist mode | 64,000 compounds, 3% hits | B-score at 10 µM | Fluo-4 calcium fluorescence; stronger effect = higher value | Muscarinic acetylcholine receptor M1 | AID 626, 2007;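 active = fluorescence rise, raw or as B-score row- and column-corrected plate score, outside the 99.7% band of its plate's samples, either direction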
Cav3 T inh – Cav3.2 calcium influx blockers – cell-based, Fluo-4 calcium fluorescence, FDSS, MLSMR library, primary screen; Cav3.2-expressing cells; stronger effect = lower value; B-score at 10 µM; 100,000 compounds, 4% hits; Voltage-dependent T-type calcium channel subunit alpha-1H (Homo sapiens), O95180;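 active = single-dose well whose peak fluorescence ratio is a statistical outlier from its plate by either plate-standardised score or position-corrected B-score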
M1 antagonist – antagonists of rat M1 muscarinic receptor; CHO-M1 cells, Fluo-4 calcium, ACh EC80 antagonist mode; stronger effect = lower value; AID 628, 2007; Muscarinic acetylcholine receptor M1 (Rattus norvegicus), P08482; B-score at 10 µM; 64,000 compounds, 3.4% hits;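 active = calcium fluorescence response, raw or row-and-column corrected B-score, differing from the plate sample mean either way at a set confidence level, mostly lower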
Target sequence (P08482 whole entry, looked up): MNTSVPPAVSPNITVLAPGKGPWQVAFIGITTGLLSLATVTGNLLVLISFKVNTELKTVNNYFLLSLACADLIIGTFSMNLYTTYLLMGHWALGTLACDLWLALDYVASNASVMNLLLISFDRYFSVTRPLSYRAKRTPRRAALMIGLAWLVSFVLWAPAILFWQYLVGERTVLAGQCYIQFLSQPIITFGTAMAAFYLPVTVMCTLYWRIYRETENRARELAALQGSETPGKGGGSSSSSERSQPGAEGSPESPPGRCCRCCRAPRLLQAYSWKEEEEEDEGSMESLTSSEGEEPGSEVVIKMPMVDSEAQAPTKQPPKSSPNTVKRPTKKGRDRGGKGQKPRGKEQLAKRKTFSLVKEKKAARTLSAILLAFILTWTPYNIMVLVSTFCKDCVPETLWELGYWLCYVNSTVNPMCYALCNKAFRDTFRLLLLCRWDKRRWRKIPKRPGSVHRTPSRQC
PTK2B oligo ant – antagonists of Pyk2 self-association, primary screen, Q293 cells, FERM NanoBiT luminescence, HTS; Protein-tyrosine kinase 2-beta (Homo sapiens), Q14289; 99,000 compounds, 0.83% hits; z-score (the deposit names both 25 µM and 10 µM); stronger effect = lower value;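 active = Z-score of -3 or lower, scaled per plate to the spread of control and sample wells; inactive = z-score above -3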;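 note: negative z-score means lost luminescence so less FERM oligomerization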
An asterisk follows results filed as active; . = no result given.

SMILES	M1 agonist	Cav3 T inh	M1 antagonist	PTK2B oligo ant
Cc1cccc(-c2nnc(SCc3nc4ccccc4[nH]3)n2Cc2ccco2)c1	0.72	-4.8*	-0.9	0.44
Cn1c(Oc2ccccc2NCc2cccc(Br)c2)cc(=O)n(C)c1=O	.	-8.1*	.	-1.6
COc1ccc(OCc2nc(C#N)c(N3CCN(c4ccc(OC)cc4)CC3)o2)cc1	-0.22	-4.5*	0.33	.
N/C(=N\OC(=O)c1ccc(Cl)cc1)c1nonc1N	.	-0.38	.	1.6
CC1CN(c2oc(COc3ccc(Cl)cc3Cl)nc2C#N)CC(C)O1 (centres undefined)	0.027	-4.7*	-0.59	-0.39
Cc1cccc(NC(=O)c2ccc(C3SCC(=O)N3CCc3ccccc3)cc2)c1C (centres undefined)	.	-4.5*	.	-1.8
O=C(Nc1ccc(N2CCOCC2)cc1)c1cccc(S(=O)(=O)N2CCC(Cc3ccccc3)CC2)c1	.	-3.7	.	-1.1
Cc1ccc(N(CC(=O)Nc2ccccc2-c2ccccc2)S(=O)(=O)c2ccccc2)cc1	.	-2.2	.	-3.9*
CC1(c2nnc(-c3ccc(F)cc3)o2)CC(c2ccncc2)=NO1 (centres undefined)	.	0.53	.	.
COc1ccc(C2C(C(=O)Nc3ccccc3)=C(C)N=C3SCC(=O)N32)cc1 (centres undefined)	.	-9.9*	.	-0.12
O=C(CN1CCN(Cc2ccccc2)C1=O)NCc1ccc(Cl)cc1	-0.6	-0.54	-0.92	-0.82
CCN(Cc1ccccc1)C(=O)CCc1nc(-c2ccc(C)cc2)no1	-0.19	-7.5*	0.14	-1.1
Cc1ccc(C(=O)CSC2=C(C#N)C(c3ccco3)C3=C(CCCC3=O)N2)cc1 (centres undefined)	0.81	0.6	-0.25	-0.32
Cc1cccc(N2CCN(c3nc4ccc(Cl)cc4n4cnnc34)CC2)c1C	-1.1	.	-0.013	.
CC(=O)CSc1ncnc2nc[nH]c12	0.62	-0.21	-0.026	0.41
O=C(NCCO)c1ccc2[nH]c3c(c2c1)CCCC3	0.6	0.76	-0.3	0.44
Cc1ccc2cc(CN(Cc3ccco3)C(=O)NCc3ccccc3)c(=O)[nH]c2c1C	-0.025	-4.3*	-0.04	-1.6
Cn1c(CSc2nc3ccc(Br)cc3[nH]2)nc2ccccc21	-0.57	-0.035	0.45	-1.5
COc1ccc(C2Nc3ccccc3C(=O)N2Cc2ccco2)cc1COc1ccccc1F (centres undefined)	.	-5.2*	.	-2.3
CCN(CC(=O)NCc1cccs1)S(=O)(=O)c1ccc(C(C)C)cc1	.	-4*	.	-0.55
O=C(C1=C[C@H](C2CCCCC2)C[C@H](OCCCCO)O1)N1CCN(Cc2ccccc2)CC1	.	-0.0015	.	.
CCC1=C(OC(=O)N(CC)CC)N2C(=O)OC(=NCCc3c[nH]c4ccccc34)[C@]2(Cc2ccccc2)[C@H]2C1=CC[C@H]1C(=O)N(CC)C(=O)[C@H]12	.	-0.61	.	.
CCOC(=O)C1(P(=O)(c2ccc(Cl)cc2)c2ccc(Cl)cc2)CCC1	.	-6.3*	.	0.69
CC(C)(C)c1ccc(C2C3=C(CCCC3=O)NC3=C2C(=O)c2ccccc23)cc1 (centres undefined)	.	-0.27	.	-0.02
COc1ccc(S(=O)(=O)N(CCCN2CCCC2=O)Cc2cc3c(C)cc(C)cc3[nH]c2=O)cc1	5.1*	-0.52	-0.065	-1.5
SMILES	M1 agonist	Cav3 T inh	M1 antagonist	PTK2B oligo ant
Cc1ccc2c(c1)C(N1CCCC1=O)CC(c1ccco1)N2 (centres undefined)	2.6*	-0.74	-0.02	-0.21
Cc1sc(NC(=O)c2ccc(OCC(C)C)cc2)c(C(N)=O)c1-c1ccc(Cl)cc1Cl	.	-0.17	.	-0.01
Cc1ccc2c(c1)C(O)(c1c(C)[nH]c3ccccc13)C(=O)N2 (centres undefined)	0.67	-4.1*	-0.37	-0.14
COc1cccc(-c2nc3ccccc3s2)c1	.	-0.33	.	-0.92
COc1ccc(-n2c(COc3cccc4ccccc34)nnc2SCC#N)cc1	.	-2.2	.	-1.2
CCC(CC)C(=O)Nc1ccc(Cl)c(Cl)c1	.	-5.2*	.	-2.2
CCCCCCCn1c(=N)n(CC(=O)c2ccco2)c2ccccc21	.	-2.6*	.	1.3
COc1ccc(OC)c(C2=NOC(C(=O)N3CCCc4ccccc43)C2)c1 (centres undefined)	.	-0.7	.	-1.3
Cc1ccc(C)c(S(=O)(=O)C(C#N)c2nc3ccccc3nc2N2CC(C)OC(C)C2)c1 (centres undefined)	5.5	-5.7*	-0.0087	-0.21
O=C(Nc1cccc(F)c1)C1CCN(c2nnnn2-c2ccccc2)CC1	-0.75	-7.5*	0.14	-0.49
Cc1c(NC(=S)NC(=O)C2CCCCC2)c(=O)n(-c2ccccc2)n1C	.	.	.	0.9
COC(=O)c1ccc(NCCc2csc(-c3ccc(C)cc3)n2)c([N+](=O)[O-])c1	.	-2.6	.	0.04
